This is one part of a sample in which hits are shown more often than they occur.
G9a inh – blocks human histone lysine methyltransferase G9a; G9a H3K9 monomethylation, AlphaScreen, 2 h; Potency, µM (highest dose often 102 µM), for inactives: top-dose activity, negative = inhibition, hits mostly inhibitors; AID 504332; actives 8.8% (n = 350,000); also: % is scaled to controls: 0 for no effect and ±100 for the full control effect; nearly all actives have a fitted effect of over 75% in size
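Using a bead-based AlphaScreen, monomethylated H3K9 product from 2 h room-temperature reactions (G9a 20 nM, peptide 500 nM, SAM 20 uM) was detected with 0.5 ug/mL rabbit anti-H3K9me1 antibody.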
Sfp inh – Sfp phosphopantetheinyl transferase inhibition | Q9F4F7 | Biochemical Sfp PPTase activity, qHTS | Potency, µM, inactives show largest response in the series, negative = inhibition, usual class: inhibitors | actives 3.5% (n = 310,000) | AID 1490;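 also: the enzyme is Sfp with the accession as filed and its product quenches rhodamine fluorescence; 0% = enzyme reaction without inhibitor and -100% = no enzyme wells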
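Sfp 15 nM + cpd, 15 min RT; start w/ rhodamine-CoA 5 uM, BHQ-2-YbbR 12.5 uM (final); 50 mM Hepes pH 7.6, 10 mM MgCl2, 0.01% NP-40, 0.01% BSA; read 525/598 nm at 0 and 30 min.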
12-LOX inh – blocks human arachidonate 12S-lipoxygenase; Potency, µM (titrated, usually from 108 µM), for inactives: at the top dose activity change, negative = inhibition, actives largely listed as inhibitors; P18054; actives 1.1% (n = 580,000); purified 12hLO, xylenol orange hydroperoxide absorbance; also: % is scaled to controls: 0 for no effect and ±100 for the full control effect
Target sequence (P18054 whole entry, looked up): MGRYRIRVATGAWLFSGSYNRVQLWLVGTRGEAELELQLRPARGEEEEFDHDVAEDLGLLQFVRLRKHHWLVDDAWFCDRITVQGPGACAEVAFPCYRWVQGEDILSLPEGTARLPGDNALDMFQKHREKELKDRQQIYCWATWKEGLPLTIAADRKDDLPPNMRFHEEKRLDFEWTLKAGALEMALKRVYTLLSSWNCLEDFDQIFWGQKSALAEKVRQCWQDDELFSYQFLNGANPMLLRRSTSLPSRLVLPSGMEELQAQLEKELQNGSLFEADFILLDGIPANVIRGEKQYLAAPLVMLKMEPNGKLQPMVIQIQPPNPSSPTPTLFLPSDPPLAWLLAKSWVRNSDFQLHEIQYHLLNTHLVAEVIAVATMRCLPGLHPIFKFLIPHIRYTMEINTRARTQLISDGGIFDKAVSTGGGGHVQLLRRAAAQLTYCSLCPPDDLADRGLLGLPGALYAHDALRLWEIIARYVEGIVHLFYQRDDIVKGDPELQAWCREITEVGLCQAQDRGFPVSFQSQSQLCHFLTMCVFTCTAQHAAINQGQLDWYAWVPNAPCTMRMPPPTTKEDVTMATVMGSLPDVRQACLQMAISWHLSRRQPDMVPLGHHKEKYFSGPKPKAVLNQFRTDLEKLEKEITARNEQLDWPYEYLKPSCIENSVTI
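Purified human 12hLO (150 nM final) in 25 mM Hepes, 0.01% Triton X-100, pH 7.0 was preincubated 15 min at room temperature with compound. Then 40 uM arachidonic acid was added, 30 min. Hydroperoxide was read by Fe-XO absorbance ratio 573/405 nm.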
GRP78 ERSR act – induces the endoplasmic reticulum stress response in human glioma cells | U87-MG GRP78 promoter luciferase reporter, 16 h | AID 602332 | actives 0.02% (n = 420,000) | Potency, µM, without a hit: at the highest dose activation, usual class: activators; also: series mostly up to about 76 µM; % of control where 0% means no effect; nearly all actives have a fitted effect of over 35% in size
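Stably transfected U87-MG glioma cells carrying a GRP78-based luciferase sensor; 16 h compound incubation. Luminescence end-point read 10 min after Bright-Glo addition at room temperature.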
VDR inh – vitamin D3 receptor (human) inhibition | VDR-SRC2-3 peptide fluorescence polarization, 2 h | Potency, µM, without a hit: max response, negative = inhibition, hits mostly inhibitors | actives 0.93% (n = 400,000); also: % is scaled to controls: 0 for no effect and ±100 for the full control effect
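Two reagent solutions held at 4 deg C in the dark were dispensed, compounds pinned at 23 nl, and the mixture incubated 2 h at room temperature. Read-out: fluorescence polarization of VDR–SRC2-3 peptide binding.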
An asterisk follows results filed as active; i = inactive; ? = inconclusive; . = no result shown; [ ] = another dose, or the depositor's remark. Calls follow the shape of the dose curve; as a rule, active = well fitted curve in the direction sought with a large enough effect; inconclusive = small, poorly fitted or top-dose-only effect, or another doubt; inactive = no such curve, though single readings can be large; an effect the other way counts as inactive or inconclusive. Potency is read from the fitted curve at half-maximal effect.

SMILES | G9a inh | Sfp inh | 12-LOX inh | GRP78 ERSR act | VDR inh
Cc1nn(Cc2cccc(C(=O)Nc3ccn(Cc4ccccc4F)n3)c2)c(C)c1[N+](=O)[O-] | 27.3%[12.7 µM] | 22.4µM* | 20.9% | -4.4% | 8.3%
Cc1noc2c(NCCN3CCOCC3)cc(-c3ccccc3)nc12 | . | . | 6.6%[176 µM] | . | .
CCOc1ccc2c(=O)c(Oc3ccc(C(=O)OC)cc3)c(C)oc2c1 | . | . | 25.8% | . | .
COc1ccc(-n2c(=S)[nH]c3cc(C(=O)NCCCN4CCOCC4)ccc3c2=O)cc1 | 28.2µM* | -17.4% | -24.4% | -4.7% | -12.5%
COCCC(=O)N1CCCC(C(=O)c2ccc(Oc3ccccc3)cc2)C1 (configuration not stated) | 6.3% | 5.0% | -2.9% | 0.3% | -0.1%
CCOc1ccc(-c2cc(=O)c3ccc(NC(=O)c4ccccc4Cl)cc3o2)cc1 | . | . | 23.7% | . | .
Cc1ccc(-n2nc3c(c2NC(=O)/C=C\c2ccc4c(c2)OCO4)CSC3)c(C)c1 | -7.2% | -4.7% | -15.3% | -2.1% | -7.7%
Cc1c(Cl)c(C(F)(F)F)nn1CC(=O)Nc1ccc(F)cc1F | . | . | -1.7% | . | .
c1coc(CNc2ncnc3c2oc2ccccc23)c1 | 56.2µM* | 5.1% | 5.4% | 1.4% | 1.6%
CCCCOc1ccc(OCCN)cc1 | . | . | 2.8% | . | .
O=S(=O)(O)c1cc(O)c(N=Nc2ccc(O)cc2O)c2ccccc12 | . | . | 8.91µM* | -7.7% | 52.3%
Cc1cc2c(c(/C=C/C(=O)c3ccccc3)c1)OC1(C=C2)Oc2ccccc2C(=O)N1C (configuration not stated) | 50.1µM* | -2.0% | ? | -3.2% | -9.8%
Cc1cccc(Nc2ccc([N+](=O)[O-])cc2C(=O)O)c1 | 1.41µM* | 5.4% | -25.7% | 8.1% | -3.7%
CC(=O)NC1(C)CCCN(Cc2cccc(-c3c(C)noc3C)c2)C1 (configuration not stated) | . | . | 39.8µM* | . | .
Cc1cnc(NC(=O)Nc2ccc(Cl)cc2)s1 | 50.1µM* | 9.5% | -2.4% | 5.7% | -8.3%
CC1(C)Cc2c(C#N)c(Nc3ccccc3)n3c(SCC(=O)O)nnc3c2CO1 | . | . | -26.2% | . | .
CC1(c2ccccc2)NC(=O)N(CC(=O)Nc2nc(-c3ccccn3)cs2)C1=O (configuration not stated) | -43.0%[2.33 µM] | . | -16.7% | -2.5% | -28.7%
O=C(CCc1ncc(-c2ccccc2Cl)o1)NCc1ccc(Cl)cc1Cl | . | . | -19.7% | . | .
Oc1c(C(c2ccccc2)N2CCCCC2)sc2nc(-c3ccco3)nn12 (configuration not stated) | . | . | -20.1% | . | .
O=C(Nc1ccc2c(c1)ncn2C1CCCCC1)c1ccco1 | 31.6µM* | -17.5% | 0.0% | 2.5% | -13.5%
Cc1cc(Cl)n2c(nc3ccccc32)c1C#N | -35.6% | -2.8% | -14.0% | -14.2% | 39.8µM*
O=C(CC1(O)C(=O)N(C/C=C/c2ccccc2)c2ccccc21)c1ccccn1 (configuration not stated) | 50.1µM* | -6.4% | -6.5% | -1.0% | -6.3%
Cc1cc(Cc2ccccc2)c(C)cn1 | . | . | 3.1% | . | .
CCOC(=O)N1CCN(C(=O)c2cc3c(=O)n4ccccc4nc3s2)CC1 | 38.3% | 15.2% | 0.0% | 6.5% | 6.0%
Cc1ccc(S(=O)(=O)N(CC(=O)NCCO)Cc2c(F)cccc2Cl)cc1 | . | . | 40.2% | . | .
SMILES | G9a inh | Sfp inh | 12-LOX inh | GRP78 ERSR act | VDR inh
CCOC(=O)c1ccc(NC(=S)NC2CCCC2)cc1 | 22.6%[59 µM] | 15.5% | -26.3% | 10.2% | -17.8%
CCc1ccc(OCc2nnc(SCC(=O)C(C)(C)C)n2CC(C)C)cc1 | . | . | -1.9% | . | .
CCn1c(C)c(C)c2cc(C(=O)Nc3cccc(Cl)c3)ccc21 | 79.4µM* | 20.7% | 0.0% | 3.5% | 6.7%
C=Cc1c(C)/c2[n-]/c1=C\c1[n-]c(c(CC)c1C)/C=c1\[n-]c3c(c1C)C(=O)C(C(=O)[O-])C=3c1[n-]c(c(C)c1CCC(=O)[O-])\C=2.[Cu].[Na+].[Na+] (configuration not stated) | ? | 44.7µM* | . | -8.6% | 31.6µM*
CN1CCN(c2ncnc3ccc(-c4cccnc4)cc23)CC1 | -2.3%[0.501 µM] | 26.7% | -4.3% | -3.7% | 0.7%
CN1CCN(c2ncnc3ccc(-c4ccoc4)cc23)CC1 | 2.7%[0.501 µM] | 17.3% | -14.3% | -5.5% | 44.7µM*
COc1ccc(NC(=S)NCCCN2CCCC2=O)c(OC)c1 | ? | 39.8µM* | -3.9% | 0.7% | -7.3%
COc1cc(C(=O)O/N=C2\C=CC(=O)C(C)=C2)cc(OC)c1OC | 14.1µM* | -3.9% | -10.4% | -1.3% | ?
CCOc1ccc(C(=O)CCCC(=O)c2ccc(OCC)cc2)cc1 | 11.1% | 15.1% | 3.5% | -1.7% | -12.3%
Cc1ccc(N(C(C)C(=O)NCc2cccnc2)S(C)(=O)=O)cc1C (configuration not stated) | . | . | 6.5% | . | .
Cc1nc2ccc(NC(=O)c3cc4c(s3)CCC4)cc2s1 | . | . | -26.7% | . | .
O=C(/C=C/Nc1ccccc1F)c1cccs1 | 31.6µM* | 9.5% | ? | -10.6% | -2.4%
COc1ccccc1NC(=O)CCN1C(=O)c2ccccc2C1=O | 79.4µM* | 0.5% | 0.0% | -1.3% | -13.9%

Screening results (PubChem)
